Bioassay records: PubChem, National Center for Advancing Translational Sciences (NCATS)
This is a sample that favours compounds with a hit; in the whole collection about 0.9% have one here.
RXFP1 ag: qHTS Assay for Agonists of the Relaxin Receptor RXFP1 | Relaxin receptor 1 (Homo sapiens), Q9HBX9 | 0.3% of 370,000 active | Potency, µM (titrated, usually from 57.5 µM), usual class: activators | AID 2676, 2010 | HEK293T-RXFP1 cAMP TR-FRET, 30 min; response scale: percent of porcine relaxin response, buffer zero; active means well fitted activation curve with a large enough effect; inconclusive means small, poorly fitted or top-dose-only effect; further: nearly all actives have a fitted effect of over 60% in size
Target sequence (Q9HBX9 whole entry, looked up): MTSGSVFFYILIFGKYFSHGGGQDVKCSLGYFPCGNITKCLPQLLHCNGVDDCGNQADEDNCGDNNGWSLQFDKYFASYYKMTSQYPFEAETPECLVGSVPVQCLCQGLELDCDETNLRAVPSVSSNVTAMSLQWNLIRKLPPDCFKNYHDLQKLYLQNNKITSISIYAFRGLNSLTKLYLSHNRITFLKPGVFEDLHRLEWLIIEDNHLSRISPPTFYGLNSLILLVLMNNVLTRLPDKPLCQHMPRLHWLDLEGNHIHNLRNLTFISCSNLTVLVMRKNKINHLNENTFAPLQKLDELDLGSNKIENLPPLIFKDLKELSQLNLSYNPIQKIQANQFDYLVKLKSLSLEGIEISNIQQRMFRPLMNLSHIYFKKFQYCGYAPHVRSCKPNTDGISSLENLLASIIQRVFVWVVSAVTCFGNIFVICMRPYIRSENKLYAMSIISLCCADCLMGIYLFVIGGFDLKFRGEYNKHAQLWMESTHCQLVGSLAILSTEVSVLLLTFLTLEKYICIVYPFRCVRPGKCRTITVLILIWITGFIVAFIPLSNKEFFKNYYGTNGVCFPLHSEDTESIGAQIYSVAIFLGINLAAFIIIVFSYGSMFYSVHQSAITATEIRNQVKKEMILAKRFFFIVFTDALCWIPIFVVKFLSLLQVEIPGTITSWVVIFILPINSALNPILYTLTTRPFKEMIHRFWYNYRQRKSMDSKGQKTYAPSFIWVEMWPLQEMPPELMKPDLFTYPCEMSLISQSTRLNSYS
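HEK293 cells stably expressing RXFP1, treated 30 min at 37C with compounds plus PDE4 inhibitor Ro 20174; cAMP measured by HTRF TR-FRET. Normalized to buffer and 29 nM porcine relaxin; EC50 by Hill fit.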
RXFP1 antag: qHTS Assay for Antagonists of the Relaxin Receptor RXFP1. AID 1259400, 2018. Relaxin receptor 1 (Homo sapiens), Q9HBX9. 0.59% of 350,000 active. activity change, negative = inhibition, % at 57.5 µM. HEK293-RXFP1, relaxin-stimulated cAMP HTRF, 30 min; hits give low values;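 active means activity change of -60% or lower, but not beyond a set lower limit; inconclusive means change between -60% and -40%, or beyond the set limit; inactive means change above -40%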
gsp ag: qHTS for Agonist of gsp, the Etiologic Mutation Responsible for Fibrous Dysplasia/McCune-Albright Syndrome: qHTS; Potency, µM (top dose mostly 76.9 µM), hits mostly activators; 0.13% of 340,000 active; AID 624287, 2012; gsp mutant cells, cAMP HTRF, 30 min; active means well fitted activation curve with a large enough effect; inconclusive means small, poorly fitted or top-dose-only effect, or another doubt; inactive means no such curve, though single readings can be large or run the other way; cell line not stated here;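 further: phosphodiesterase inhibitor Ro 20-1724 added with compounds to block cAMP breakdown; nearly all actives have a fitted effect of over 60% in size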
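Cells in DMEM/10% FBS with G418 were pretreated with compounds in DMSO plus […] (300 uM stock) for 30 min at 37C. cAMP was measured by HTRF (cAMP-d2 plus anti-cAMP antibody-K) after 30 min at room temperature.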
gsp antag: qHTS for Antagonists of gsp, the Etiologic Mutation Responsible for Fibrous Dysplasia/McCune-Albright Syndrome: qHTS. gsp-mutant cells, cAMP HTRF, 30 min. Potency, µM (titrated, usually from 76.9 µM), most hits filed as inhibitors. 0.4% of 340,000 active. AID 624288, 2012; calls by dose curve; cell line not stated here;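 further: intracellular cAMP measured with PDE inhibitor Ro 20-1724 present during compound exposure; nearly all actives have a fitted effect of over 65% in size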
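Cells, 2000/well, grown 16–24 h in DMEM 10% FBS with 0.5 mg/ml G418, then compounds plus […] (300 uM addition stock), 30 min at 37C. cAMP read by HTRF (cAMP-d2 and anti-cAMP antibody-K in lysis buffer) after 30 min RT.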
Numbers stand for hits; – = inactive; ? = inconclusive; · = no result given; [ ] = remark or other dose.

SMILES	RXFP1 ag	RXFP1 antag	gsp ag	gsp antag
CC(C)(C)c1cc(CN2CCN(CCO)CC2)cc(C(C)(C)C)c1O	–	–	–	–
Cn1nc(C(F)(F)F)c2cc(C(=O)Nc3ccc(F)c(Cl)c3)sc21	–	-75.9	–	?
CCCCc1nn2c(=O)cc(COC(=O)c3cccc(NC(=O)c4cccs4)c3)nc2s1	–	–	·	·
Cc1nn(Cc2ccccc2)c(C)c1NC(=O)c1cc(C(C)C)on1	–	–	·	·
CC(CCc1ccccc1)NC(=O)COC(=O)c1ccc(S(C)(=O)=O)c([N+](=O)[O-])c1 (configuration not stated)	–	-89.2	–[15.4 µM]	?
O=c1oc2c3c(ccc2c2ccccc12)OCN(Cc1ccccc1Cl)C3	28µM	–	·	·
COc1ccc(CN2C(=O)c3cccnc3C2=O)cc1S(=O)(=O)NCc1ccc(C)o1	15.8µM	–	?	–
COc1ccc(N2CCN(C(=O)CCc3c(C)nn(-c4ccc(N5CCCC5)nn4)c3C)CC2)cc1	–	–	·	·
CCN(CC)CCN	·	–	·	·
COc1cc(O)c(C(=O)c2ccccc2)cc1S(=O)(=O)O	·	–	·	·
CCc1ccc(C2c3c(-c4ccccc4O)n[nH]c3C(=O)N2Cc2ccncc2)cc1 (configuration not stated)	–	-83	·	·
CCS(=O)(=O)N1CCc2cc(C(=O)N3CCN(c4cccc(C(F)(F)F)c4)CC3)ccc21	–	·	·	·
CC(=O)c1ccc(NC(=O)CN2CCN(S(=O)(=O)c3ccc4c(c3)OCCO4)CC2)cc1	·	–	–	·
CC(CCc1ccccc1)NC(=O)COC(=O)c1ccc([N+](=O)[O-])cc1 (configuration not stated)	–	–	–	–
O=c1oc2ccccc2c(Nc2ccc(Cl)cc2)c1[N+](=O)[O-]	–	–	–	28µM
CCCCN1C(=O)c2[nH]nc(-c3ccccc3O)c2C1c1cc(Br)c(O)c(OC)c1 (configuration not stated)	–	-89	·	·
CC[C@@H](CO)NCCN[C@@H](CC)CO	·	–	·	·
COc1ccc(-n2cc(C(=O)Nc3cc(F)ccc3F)c3ccccc3c2=O)cc1	–	–	·	·
CCC(C)NC(=O)CSc1c2c(nc3ccccc13)CCCC2 (configuration not stated)	–	–	13µM	–
CC1=C/C(=N\OS(=O)(=O)c2ccccc2)C(C)=CC1=O	–	?	–	28.2µM
Cc1cccc(-c2nc(SCCCOc3ccccc3Cl)n3[nH]c(=O)cc3n2)c1	–	·	·	·
Cc1ccc(CN(C)CC(=O)Nc2ccc3c(c2)CCC3)cc1	–	-64	–	–
Cc1cccc(Nc2nc3c(s2)CCCC3)c1	–	–	–	–
CC(=O)Nc1c(Cl)cc(Cl)c2c1Cc1cc(Cl)ccc1-2	·	-101.0	–	–
O=C(Nc1ccc(OC(F)F)c(Cl)c1)Nc1ccc2c(c1)OCO2	–	–	–	?
SMILES	RXFP1 ag	RXFP1 antag	gsp ag	gsp antag
Cc1[nH]n(-c2ccccc2)c(=O)c1/C=C1/C=c2ccccc2=N1	–	–	–[15.4 µM]	–
Cc1nc2c(C(=O)NC(C)c3ccccc3)cnn2c(C)c1Cc1ccccc1 (configuration not stated)	–	-85.4	·	·
Cc1ccc2[nH]cc(C(c3ccccc3)c3cccs3)c2c1 (configuration not stated)	–	-72	·	·
COc1cc2ccccc2cc1C(=O)Nc1ccc(Cc2ccncc2)cc1	–	–	–	35µM
Cc1ccc(-c2nnc(-n3nc(C)cc3C)c3ccccc23)cc1	–	–	–	35µM
COc1ccc(/C=C2/SC(=S)N(CCC(=O)O)C2=O)cc1	–	–	–	–
O=C(CS(=O)(=O)c1nc(-c2ccc(Cl)cc2)cn1-c1ccccc1)Nc1ccc(F)cc1F	–	-63.9	·	·
CN1CCc2c(sc(NC(=O)CS(=O)(=O)c3ccccc3)c2C(N)=O)C1	–	-63	–[15.4 µM]	?
COc1ccc(NC(=O)Cc2c(F)cccc2Cl)cc1	–	–	–	–
CCC1(C(=O)O)NC(c2cc(OC)ccc2O)C2C(=O)N(Cc3ccccc3)C(=O)C21 (configuration not stated)	–	·	–	–
COc1ccc(Cn2c(C(=O)O)c(CNCCc3cc(OC)ccc3OC)c3ccc(C)cc32)cc1	–	–	·	·
Cc1ccc(C)c(N2CCN(C(=O)Cn3c(=O)c4cccn4c4ccc(F)cc43)CC2)c1	–	–	·	·
CCOCCc1nn2c(=O)cc(COC(=O)c3ccccc3OC)nc2s1	–	–	·	·
Cc1cc(C)cc(NS(=O)(=O)c2ccc3c(c2)c(=O)n(C)c(=O)n3C)c1	–	–	25µM	–
COc1cccc(CC2(CO)CCCN(Cc3ccc(C)s3)C2)c1 (configuration not stated)	–	-78	–[15.4 µM]	–
O=C1CCSC2(C(=O)N(Cc3ccc(F)cc3)c3ccccc32)N1c1ccc(F)c(F)c1 (configuration not stated)	–	-72	·	·
CSc1cccc(NC(=O)C2CCN(S(=O)(=O)c3cnc[nH]3)CC2)c1	–	-63	–	–
CCOc1ccc(/C(O)=C2/C(=O)C(=O)N(c3ccccn3)C2c2ccc(F)cc2)c(C)c1 (configuration not stated)	–	–	16µM	–
COc1cc2c(cc1OC)C1O[C@](CCCCN3C(=O)c4ccccc4C3=O)(C2)OC2=C1C(=O)OC1(CCCCC1)C2	–[11.5 µM]	·	·	·
CNc1ncnc(Sc2nc(N)nc3nc[nH]c23)c1[N+](=O)[O-]	·	–	?	–
N#Cc1ccccc1Cn1c(=O)n(-c2ccc(F)c(Cl)c2)c(=O)c2sccc21	–	–	·	·
O=C(O)CC/C(=C/c1cccc(NC(=O)c2ccccc2Cl)c1)c1nc2ccccc2s1	·	–	–	?
COc1cccc(C2=Nn3c(nnc3-c3ccccc3O)SC2)c1	–	–	?	–
Clc1ccccc1N=C1NN=C(c2cccs2)CS1	–	-83	–[15.4 µM]	–
CCN(CC)S(=O)(=O)c1ccc(OC)c(NC(=O)CSCc2c(C)noc2C)c1	·	–	18µM	–
SMILES	RXFP1 ag	RXFP1 antag	gsp ag	gsp antag
COc1ccc(CC(=O)Nc2ccc3nc(Nc4cccc(Cl)c4)cc(C)c3c2)cc1	–	·	·	·
CSc1ccc(CCNC(=O)CCc2nnc3ccc(N4CCOCC4)nn23)cc1	–	·	16µM	–
Cc1cccc(N2CCN(C(=O)CCCn3ncn4c(cc5occc54)c3=O)CC2)c1C	–	·	·	·
Oc1ccc(Nc2nc(-c3ccccc3)nc3ccccc23)cc1	–	-77	–[15.4 µM]	–
Cc1coc2ccccc2c1=O	·	–	·	·
N#Cc1c(-c2ccccc2)nc(SCC(=O)NC2CCCCC2)[nH]c1=O	22.4µM	–	?	–
COc1ccc(C2=NOC(Cn3nc(C(=O)NCc4ccco4)cc3-c3ccccc3)C2)cc1 (configuration not stated)	–	·	–	31.6µM
